Data published in the supplement of paper PMC11732987, “Enantioselective OTUD7B fragment discovery through chemoproteomics screening and high-throughput optimisation” (Communications Chemistry, 2025).
Unmarked numbers belong to inactive results.

Key:
Test in all cases: log2 ratio of Biotin-Ahx-Ub-VS probe labelling (fragment/DMSO); higher = less target engagement (more negative = stronger competition), active = hit call of the paper (q ≤ 0.05, log2 ratio ≤ -1)
Details in all cases: compound concentration: 200 uM; treatment time: 3 h
[1] = compound: CC(C)CN(C1CC1)C(=O)CCl
Summary of the method: (§1)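 Labelled DUBs were enriched with NeutrAvidin, digested with LysC and trypsin, and run by diaPASEF LC-MS/MS. The labelling used Biotin-Ahx-Ub-VS at 0.5 µM final for 1 h on HEK293T lysate (495 µg per sample) previously treated in triplicate with fragment at 200 µM or vehicle for 3 h. Values are average log2 fragment/vehicle ratios by unpaired t-test on global-median-normalised Spectronaut quantities of proteins with ≥2 unique peptides.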

[2] = compound: CC(NC(=O)CCl)c1cccs1
Summary of the method: as §1

[3] = compound: CC1CCCCC1NC(=O)CCl
Summary of the method: as §1

[4] = compound: CC1CCCCN1C(=O)CCl
Summary of the method: as §1

[5] = compound: CC1CN(CC(C)O1)C(=O)CCl
Summary of the method: as §1

[6] = compound: CN(C1CCCCC1)C(=O)CCl
Summary of the method: as §1

[7] = compound: Cc1cc(NC(=O)CCl)no1
Summary of the method: as §1

[8] = compound: Cc1cccc(NC(=O)CCl)c1
Summary of the method: as §1

[9] = compound: Cc1nc(NC(=O)CCl)sc1C
Summary of the method: as §1

[10] = compound: Cc1nnc(NC(=O)CCl)s1
Summary of the method: as §1

[11] = compound: Cl.Cc1ncsc1CNC(=O)CCl
Summary of the method: as §1

[12] = compound: ClCC(=O)N1CCCCCCC1
Summary of the method: as §1

[13] = compound: ClCC(=O)NC1(CCCC1)C#N
Summary of the method: as §1

[14] = compound: ClCC(=O)NCC1CCC1
Summary of the method: as §1

[15] = compound: ClCC(=O)NCC1CCCO1
Summary of the method: as §1

[16] = compound: ClCC(=O)NCc1ccco1
Summary of the method: as §1

[17] = compound: ClCC(=O)Nc1cccc(Cl)c1
Summary of the method: as §1

[18] = compound: ClCC(=O)NC(C1CC1)C1CC1
Summary of the method: as §1

Chain of UniProt Q70EL1 (Q70EL1 whole entry): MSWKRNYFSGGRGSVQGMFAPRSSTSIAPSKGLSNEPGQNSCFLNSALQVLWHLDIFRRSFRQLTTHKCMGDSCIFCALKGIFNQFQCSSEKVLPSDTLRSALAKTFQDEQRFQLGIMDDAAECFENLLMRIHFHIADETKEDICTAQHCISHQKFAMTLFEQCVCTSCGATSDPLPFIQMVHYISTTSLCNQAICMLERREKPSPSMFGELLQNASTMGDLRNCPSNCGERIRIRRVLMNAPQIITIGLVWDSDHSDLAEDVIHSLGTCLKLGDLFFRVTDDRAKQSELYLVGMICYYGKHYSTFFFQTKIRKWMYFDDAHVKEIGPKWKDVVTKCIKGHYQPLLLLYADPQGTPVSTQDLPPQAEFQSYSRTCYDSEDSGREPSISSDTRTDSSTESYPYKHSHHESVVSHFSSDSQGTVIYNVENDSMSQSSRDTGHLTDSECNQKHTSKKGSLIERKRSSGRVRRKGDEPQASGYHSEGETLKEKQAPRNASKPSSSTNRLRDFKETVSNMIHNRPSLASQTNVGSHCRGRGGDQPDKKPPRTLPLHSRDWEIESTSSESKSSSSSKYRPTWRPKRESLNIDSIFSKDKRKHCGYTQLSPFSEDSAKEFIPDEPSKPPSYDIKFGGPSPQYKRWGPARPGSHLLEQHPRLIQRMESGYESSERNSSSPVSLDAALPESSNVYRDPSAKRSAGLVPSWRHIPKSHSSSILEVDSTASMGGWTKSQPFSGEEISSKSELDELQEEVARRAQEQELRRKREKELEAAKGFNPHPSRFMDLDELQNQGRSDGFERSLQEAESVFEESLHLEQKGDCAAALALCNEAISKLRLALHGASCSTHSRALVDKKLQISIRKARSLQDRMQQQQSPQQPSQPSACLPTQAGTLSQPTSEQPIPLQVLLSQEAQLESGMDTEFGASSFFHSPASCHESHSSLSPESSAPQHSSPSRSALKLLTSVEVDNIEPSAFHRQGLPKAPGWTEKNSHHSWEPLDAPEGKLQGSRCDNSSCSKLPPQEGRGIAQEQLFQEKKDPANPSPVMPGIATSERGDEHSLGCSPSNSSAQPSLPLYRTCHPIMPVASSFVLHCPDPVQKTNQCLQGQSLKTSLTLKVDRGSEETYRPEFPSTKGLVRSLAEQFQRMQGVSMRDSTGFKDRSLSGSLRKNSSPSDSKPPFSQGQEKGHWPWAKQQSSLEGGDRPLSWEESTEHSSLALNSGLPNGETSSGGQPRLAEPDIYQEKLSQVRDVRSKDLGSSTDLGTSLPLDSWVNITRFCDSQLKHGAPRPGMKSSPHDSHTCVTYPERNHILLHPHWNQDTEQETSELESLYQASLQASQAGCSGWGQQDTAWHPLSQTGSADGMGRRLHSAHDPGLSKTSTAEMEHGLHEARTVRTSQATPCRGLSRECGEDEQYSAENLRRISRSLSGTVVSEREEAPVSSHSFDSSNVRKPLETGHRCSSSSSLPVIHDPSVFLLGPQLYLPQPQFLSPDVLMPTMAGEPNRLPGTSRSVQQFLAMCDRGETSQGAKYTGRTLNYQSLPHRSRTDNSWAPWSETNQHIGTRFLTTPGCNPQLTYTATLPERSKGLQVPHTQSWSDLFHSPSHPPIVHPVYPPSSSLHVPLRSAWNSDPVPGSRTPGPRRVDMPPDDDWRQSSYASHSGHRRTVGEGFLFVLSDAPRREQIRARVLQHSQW
Chain of UniProt Q9UHP3 (Q9UHP3 whole entry): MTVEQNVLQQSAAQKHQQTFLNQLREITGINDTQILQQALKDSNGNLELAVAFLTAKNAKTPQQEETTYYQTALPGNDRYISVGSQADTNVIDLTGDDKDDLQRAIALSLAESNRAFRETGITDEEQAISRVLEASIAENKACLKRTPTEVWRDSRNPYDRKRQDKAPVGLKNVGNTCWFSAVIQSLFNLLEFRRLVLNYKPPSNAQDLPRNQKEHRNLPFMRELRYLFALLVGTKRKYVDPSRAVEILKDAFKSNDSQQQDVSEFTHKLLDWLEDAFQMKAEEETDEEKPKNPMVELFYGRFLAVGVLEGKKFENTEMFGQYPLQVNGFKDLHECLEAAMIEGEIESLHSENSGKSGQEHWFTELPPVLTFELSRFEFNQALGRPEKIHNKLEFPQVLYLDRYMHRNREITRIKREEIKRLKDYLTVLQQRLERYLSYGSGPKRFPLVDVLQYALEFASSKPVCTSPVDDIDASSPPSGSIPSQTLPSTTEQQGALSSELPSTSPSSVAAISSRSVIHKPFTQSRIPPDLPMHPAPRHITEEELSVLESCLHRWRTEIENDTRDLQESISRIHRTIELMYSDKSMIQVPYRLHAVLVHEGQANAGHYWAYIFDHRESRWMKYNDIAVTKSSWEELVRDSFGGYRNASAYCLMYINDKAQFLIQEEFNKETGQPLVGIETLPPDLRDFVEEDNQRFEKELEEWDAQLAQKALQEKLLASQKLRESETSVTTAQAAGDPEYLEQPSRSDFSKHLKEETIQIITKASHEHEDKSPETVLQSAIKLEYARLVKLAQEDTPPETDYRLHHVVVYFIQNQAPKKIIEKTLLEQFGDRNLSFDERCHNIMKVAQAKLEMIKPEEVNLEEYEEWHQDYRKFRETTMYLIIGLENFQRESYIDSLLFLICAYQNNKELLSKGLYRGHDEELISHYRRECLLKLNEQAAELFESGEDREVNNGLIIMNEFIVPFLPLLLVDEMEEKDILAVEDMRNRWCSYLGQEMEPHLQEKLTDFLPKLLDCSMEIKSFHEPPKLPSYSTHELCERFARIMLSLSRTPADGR
Chain of UniProt Q93009 (Q93009 whole entry, looked up): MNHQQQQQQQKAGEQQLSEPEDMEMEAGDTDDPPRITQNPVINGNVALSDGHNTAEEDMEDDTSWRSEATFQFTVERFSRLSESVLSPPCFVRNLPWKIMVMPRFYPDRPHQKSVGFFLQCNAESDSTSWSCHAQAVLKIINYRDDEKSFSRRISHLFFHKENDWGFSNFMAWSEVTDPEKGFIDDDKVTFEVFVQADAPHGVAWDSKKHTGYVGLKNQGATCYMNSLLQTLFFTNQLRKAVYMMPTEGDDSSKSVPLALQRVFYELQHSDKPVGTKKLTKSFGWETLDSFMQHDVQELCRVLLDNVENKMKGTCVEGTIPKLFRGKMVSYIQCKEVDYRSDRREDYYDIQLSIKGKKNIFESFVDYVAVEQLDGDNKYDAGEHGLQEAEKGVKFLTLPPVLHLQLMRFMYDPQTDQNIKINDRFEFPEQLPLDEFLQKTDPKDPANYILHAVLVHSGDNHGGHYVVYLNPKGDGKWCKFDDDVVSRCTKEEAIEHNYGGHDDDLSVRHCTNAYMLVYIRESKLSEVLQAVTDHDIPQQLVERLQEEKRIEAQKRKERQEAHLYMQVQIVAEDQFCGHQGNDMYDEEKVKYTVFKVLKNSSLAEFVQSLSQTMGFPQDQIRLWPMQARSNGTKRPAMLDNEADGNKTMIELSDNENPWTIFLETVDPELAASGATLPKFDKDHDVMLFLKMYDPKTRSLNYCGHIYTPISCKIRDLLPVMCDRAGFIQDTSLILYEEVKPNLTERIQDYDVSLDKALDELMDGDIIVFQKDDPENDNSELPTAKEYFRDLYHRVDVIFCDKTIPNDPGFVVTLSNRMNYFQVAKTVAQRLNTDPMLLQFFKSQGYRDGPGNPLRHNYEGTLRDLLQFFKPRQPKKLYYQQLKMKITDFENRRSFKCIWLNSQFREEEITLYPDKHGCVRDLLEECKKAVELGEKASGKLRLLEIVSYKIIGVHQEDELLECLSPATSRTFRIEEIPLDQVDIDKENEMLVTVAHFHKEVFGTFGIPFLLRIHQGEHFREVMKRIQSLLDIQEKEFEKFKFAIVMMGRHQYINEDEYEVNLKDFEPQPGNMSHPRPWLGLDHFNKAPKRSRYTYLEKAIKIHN
Chain of UniProt Q96FW1 (Q96FW1 whole entry): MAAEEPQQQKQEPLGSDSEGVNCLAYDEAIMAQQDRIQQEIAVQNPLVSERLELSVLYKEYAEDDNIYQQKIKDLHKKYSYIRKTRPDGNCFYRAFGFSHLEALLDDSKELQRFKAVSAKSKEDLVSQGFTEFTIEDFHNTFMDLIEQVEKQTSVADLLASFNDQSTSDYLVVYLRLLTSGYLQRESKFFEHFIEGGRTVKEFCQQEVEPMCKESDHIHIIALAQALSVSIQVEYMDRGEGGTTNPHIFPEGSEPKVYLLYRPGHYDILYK
Chain of UniProt P54252 (P54252 whole entry): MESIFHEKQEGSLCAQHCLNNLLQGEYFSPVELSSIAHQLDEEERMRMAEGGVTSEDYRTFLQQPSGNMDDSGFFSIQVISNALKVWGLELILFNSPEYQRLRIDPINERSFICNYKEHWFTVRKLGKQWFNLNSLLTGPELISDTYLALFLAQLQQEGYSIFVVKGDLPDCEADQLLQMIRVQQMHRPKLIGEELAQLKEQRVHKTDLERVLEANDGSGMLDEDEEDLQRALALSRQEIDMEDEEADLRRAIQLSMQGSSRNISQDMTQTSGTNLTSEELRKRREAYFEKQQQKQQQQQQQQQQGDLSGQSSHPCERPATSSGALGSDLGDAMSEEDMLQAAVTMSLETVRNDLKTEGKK
Chain of UniProt P15374 (P15374 whole entry): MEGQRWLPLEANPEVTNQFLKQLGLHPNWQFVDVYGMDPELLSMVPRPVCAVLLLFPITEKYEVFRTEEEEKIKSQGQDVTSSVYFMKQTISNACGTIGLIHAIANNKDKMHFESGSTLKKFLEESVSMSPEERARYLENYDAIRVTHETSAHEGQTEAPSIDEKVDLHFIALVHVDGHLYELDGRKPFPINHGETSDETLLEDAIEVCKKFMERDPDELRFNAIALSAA
Chain of UniProt O00303 (O00303 whole entry): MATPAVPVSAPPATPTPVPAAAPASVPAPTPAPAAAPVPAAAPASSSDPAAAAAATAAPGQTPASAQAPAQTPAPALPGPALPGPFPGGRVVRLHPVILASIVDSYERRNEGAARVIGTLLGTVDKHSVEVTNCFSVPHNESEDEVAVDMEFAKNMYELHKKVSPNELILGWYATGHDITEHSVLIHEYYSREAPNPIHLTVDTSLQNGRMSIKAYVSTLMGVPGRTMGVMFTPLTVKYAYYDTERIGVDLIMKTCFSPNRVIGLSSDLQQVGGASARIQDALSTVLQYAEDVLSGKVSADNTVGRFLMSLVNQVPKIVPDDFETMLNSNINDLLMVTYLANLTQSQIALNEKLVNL

| Target | log2 ratio of Biotin-Ahx-Ub-VS probe labelling [1] | log2 ratio of Biotin-Ahx-Ub-VS probe labelling [2] | log2 ratio of Biotin-Ahx-Ub-VS probe labelling [3] | log2 ratio of Biotin-Ahx-Ub-VS probe labelling [4] | log2 ratio of Biotin-Ahx-Ub-VS probe labelling [5] | log2 ratio of Biotin-Ahx-Ub-VS probe labelling [6] | log2 ratio of Biotin-Ahx-Ub-VS probe labelling [7] | log2 ratio of Biotin-Ahx-Ub-VS probe labelling [8] | log2 ratio of Biotin-Ahx-Ub-VS probe labelling [9] | log2 ratio of Biotin-Ahx-Ub-VS probe labelling [10] | log2 ratio of Biotin-Ahx-Ub-VS probe labelling [11] | log2 ratio of Biotin-Ahx-Ub-VS probe labelling [12] | log2 ratio of Biotin-Ahx-Ub-VS probe labelling [13] | log2 ratio of Biotin-Ahx-Ub-VS probe labelling [14] | log2 ratio of Biotin-Ahx-Ub-VS probe labelling [15] | log2 ratio of Biotin-Ahx-Ub-VS probe labelling [16] | log2 ratio of Biotin-Ahx-Ub-VS probe labelling [17] | log2 ratio of Biotin-Ahx-Ub-VS probe labelling [18] |
| --- | --- | --- | --- | --- | --- | --- | --- | --- | --- | --- | --- | --- | --- | --- | --- | --- | --- | --- |
| USP54 (UniProt Q70EL1) | 0.0698 | 0.582 | 0.646 | 0.245 | 0.658 | 0.179 | 0.204 | 0.439 | 0.226 | 0.528 | 0.34 | -0.205 | 0.194 | 0.336 | 0.0874 | 0.439 | 0.681 | – |
| VCPIP1 (UniProt Q96JH7) | -0.221 | -1.63 (active) | -0.946 | -0.492 | -0.305 | -0.056 | -1.46 (active) | -1.21 (active) | -0.628 | -0.412 | -1.34 (active) | -0.205 | -0.518 | -0.707 | -0.226 | -0.695 | -2.08 (active) | -0.276 |
| UniProt O00507 | 0.374 | 0.0497 | -0.0879 | -0.429 | -0.148 | 0.12 | 0.023 | 0.0709 | 0.409 | -0.563 | -0.51 | 0.333 | 0.0321 | 0.0835 | 0.383 | -0.338 | -0.568 | -0.0912 |
| ALG13 (UniProt Q9NP73) | 0.0397 | -0.0404 | -1.07 | 0.242 | 0.125 | -0.757 | -0.0979 | 0.249 | 0.182 | -0.152 | -0.305 | -0.0228 | 0.017 | 0.00528 | 0.149 | -0.6 | 0.292 | – |
| USP25 (UniProt Q9UHP3) | -0.0734 | -0.0952 | -0.722 | -0.62 | -0.368 | 0.0415 | -0.392 | -0.444 | -0.307 | -0.446 | -0.133 | -0.102 | -0.276 | -0.149 | 0.0208 | -0.419 | -1.21 (active) | – |
| UniProt P51784 | -0.051 | 0.138 | 0.0474 | -0.248 | -0.0132 | 0.0405 | -0.202 | -0.227 | 0.0778 | -0.209 | 0.0993 | -0.126 | -0.072 | -0.102 | 0.104 | -0.104 | -0.628 | – |
| BAP1 (UniProt Q92560) | 0.0148 | -2.33 (active) | -1.53 (active) | -0.422 | -0.661 | -0.252 | -2.59 (active) | -1.83 (active) | -1.05 (active) | -1.34 (active) | -2.85 (active) | -0.0644 | -3.06 (active) | -1.81 (active) | -0.549 | -1.81 (active) | -2.97 (active) | – |
| USP14 (UniProt P54578) | -0.0633 | 0.0378 | -0.306 | -0.639 | -0.518 | -0.00359 | -0.188 | -0.184 | 0.051 | -0.437 | -0.178 | -0.0389 | -0.0892 | 0.0427 | 0.00941 | -0.0561 | -0.675 | – |
| USP4 (UniProt Q13107) | 0.153 | 0.162 | -0.162 | -0.204 | -0.321 | -0.349 | -0.155 | -0.256 | 0.0368 | -0.309 | -0.0374 | -0.0039 | -0.169 | 0.0544 | 0.132 | -0.0646 | -0.558 | – |
| USP34 (UniProt Q70CQ2) | -0.0417 | -0.172 | -0.119 | -0.00177 | -0.247 | -0.0987 | -0.256 | -0.0637 | -0.0566 | -0.451 | -0.0758 | -0.0409 | -0.0189 | 0.000583 | 0.219 | -0.146 | -0.774 | – |
| USP42 (UniProt Q9H9J4) | 0.361 | -0.342 | -0.295 | -0.305 | -0.42 | -0.0896 | 0.113 | 0.381 | 0.125 | 0.374 | 0.49 | 0.0331 | -0.72 | -0.299 | -0.0821 | -0.125 | 0.584 | -0.0349 |
| EIF3H (UniProt O15372) | -0.185 | 0.239 | -0.385 | -0.0794 | -0.144 | 0.0605 | 0.0219 | 0.0847 | 0.0871 | 0.0591 | 0.337 | 0.342 | -0.198 | -0.00227 | 0.038 | 0.206 | 0.176 | – |
| UCHL3 (UniProt P15374) | 0.39 | 0.116 | 0.0229 | 0.0176 | 0.122 | -0.0569 | -0.129 | -0.345 | 0.56 | 0.214 | 0.504 | 0.341 | -0.0242 | 0.0333 | 0.275 | 0.103 | -0.827 | – |
| UniProt O00487 | -0.123 | -0.134 | -0.0855 | -0.115 | -0.19 | -0.0571 | 0.0118 | -0.116 | -0.0519 | -0.139 | 0.0936 | -0.0818 | -0.263 | -0.192 | -0.162 | -0.0244 | -0.0223 | -0.179 |
| USP7 (UniProt Q93009) | -0.278 | -0.0253 | -0.0899 | -0.604 | -0.322 | -0.42 | -0.32 | -0.48 | -0.237 | -0.376 | 0.00818 | -0.609 | -0.186 | -0.0702 | -0.207 | -0.0794 | -0.98 | – |
| UniProt Q5T2D3 | 0.0213 | -0.301 | -0.208 | -0.128 | -0.269 | -0.159 | -0.226 | -0.0544 | -0.17 | -0.141 | -0.0477 | -0.0257 | -0.314 | -0.239 | -0.00242 | -0.0389 | -0.998 | – |
| ATXN3 (UniProt P54252) | -0.0377 | 0.0273 | -0.0841 | -0.487 | -0.327 | -0.303 | -0.0822 | -0.171 | -0.116 | -0.268 | -0.254 | -0.156 | -0.305 | -0.206 | -0.0451 | -0.0869 | -1.02 (active) | – |
| EIF3F (UniProt O00303) | -0.0929 | -0.197 | -0.16 | -0.0889 | -0.424 | -0.158 | -0.0386 | -0.0785 | 0.0404 | -0.0892 | -0.495 | -0.124 | -0.132 | -0.235 | 0.0109 | 0.0785 | -0.0247 | -0.0875 |
| OTUB1 (UniProt Q96FW1) | -0.0296 | 0.137 | -0.0525 | -0.264 | -0.26 | 0.0388 | 0.388 | 0.123 | 0.281 | 0.165 | -0.174 | 0.116 | -0.247 | -0.422 | 0.252 | -0.0321 | -0.286 | – |
| USP15 (UniProt Q9Y4E8) | -0.00677 | 0.017 | -0.0215 | -0.269 | -0.339 | -0.338 | -0.104 | -0.325 | -0.245 | -0.374 | -0.116 | -0.163 | -0.364 | -0.255 | 0.0921 | -0.327 | -0.77 | -0.268 |
| FAM105A (UniProt Q9NUU6) | 0.277 | 0.257 | 0.116 | 0.0605 | 0.177 | 0.232 | -0.696 | 0.176 | 0.144 | 0.133 | -0.00706 | -0.0484 | 0.105 | 0.185 | -0.0373 | 0.0935 | 0.0436 | – |
| USP9X (UniProt Q93008) | -0.0684 | -0.269 | -0.142 | -0.264 | -0.347 | -0.336 | -0.0452 | -0.0218 | -0.239 | -0.36 | -0.111 | 0.0487 | -0.264 | -0.191 | -0.0136 | -0.446 | -0.734 | -0.125 |
| PRPF8 (UniProt Q6P2Q9) | 0.0577 | -0.0808 | -0.0383 | -0.109 | -0.0419 | -0.249 | 0.147 | 0.15 | 0.137 | 0.0499 | -0.0129 | 0.139 | -0.152 | -0.103 | 0.164 | -0.228 | 0.0652 | – |
| USP39 (UniProt Q53GS9) | -0.169 | -0.144 | -0.231 | -0.11 | -0.122 | 0.248 | -0.329 | -0.224 | 0.121 | -0.07 | 0.28 | 0.0652 | -0.079 | -0.0869 | -0.101 | -0.0526 | 0.19 | -0.194 |
